Measured values: PubChem BioAssay (NCI)
The panel holds about 83,000 compounds, 20% with a hit somewhere; the sample as a whole holds those more often.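 Growth was measured after 48 h exposure to one concentration of compound in 96-well plates. Values under 10 count as active.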 Calls of active or inactive are those of the source.

Assays:
Assay in all cases: NCI-60 one-dose screen, 48 h (100 = growth as untreated, 0 = no growth, -100 = all killed)
Conditions in all cases: 10 µM unless noted
NCI-H226 lung = system: NCI-H226 lung
NCI-H322M lung = system: NCI-H322M lung
HOP-62 NSCLC = system: HOP-62 NSCLC
NCI-H460 lung = system: NCI-H460 lung
HOP-92 NSCLC = system: HOP-92 NSCLC
NCI-H522 lung = system: NCI-H522 lung
A549/ATCC NSCLC = system: A549/ATCC NSCLC
786-0 renal = system: 786-0 renal
COLO 205 colon = system: COLO 205 colon
DU-145 prostate = system: DU-145 prostate

Measured: growth

O=C1C2=C(C(=O)c3c(O)cccc31)C(c1ccco1)c1sc(=O)[nH]c1S2 (stereo not given)
active: NCI-H226 lung -20.7% | NCI-H322M lung -97.7% | HOP-62 NSCLC -72.2% | NCI-H460 lung -4% | NCI-H522 lung -5.29% | A549/ATCC NSCLC -47.7% | COLO 205 colon -89.4% | DU-145 prostate -93.9%
inactive: HOP-92 NSCLC 69.5% | 786-0 renal 62.3%

C=CCSc1ccc2c(c1)C(N1CCNCC1)=Nc1ccccc1O2
inactive: NCI-H226 lung 87.4% [8.25 µM] | NCI-H322M lung 85.6% [8.25 µM] | HOP-62 NSCLC 84.7% [8.25 µM] | NCI-H460 lung 85.7% [8.25 µM] | HOP-92 NSCLC 34.2% [8.25 µM] | NCI-H522 lung 74% [8.25 µM] | A549/ATCC NSCLC 71.7% [8.25 µM] | 786-0 renal 60.4% [8.25 µM] | DU-145 prostate 90.8% [8.25 µM]
active: COLO 205 colon 7.69% [8.25 µM]

COc1cc(-c2nc3ccc(-c4nnc(SCC(=O)Nc5ccc(C(=O)/C=C/c6ccc(Cl)cc6)cc5)o4)cc3[nH]2)cc(OC)c1OC
inactive: NCI-H226 lung 91.7% | NCI-H322M lung 96.2% | HOP-62 NSCLC 101% | NCI-H460 lung 105% | HOP-92 NSCLC 82.2% | NCI-H522 lung 92.6% | A549/ATCC NSCLC 101% | 786-0 renal 90.8% | COLO 205 colon 108% | DU-145 prostate 104%

C/C(=N\NC(N)=O)c1c(O)sc(=O)[nH]c1=O
inactive: NCI-H226 lung 101% | NCI-H322M lung 97.3% | HOP-62 NSCLC 96.6% | NCI-H460 lung 106% | HOP-92 NSCLC 104% | NCI-H522 lung 98.7% | A549/ATCC NSCLC 98.4% | 786-0 renal 104% | COLO 205 colon 108% | DU-145 prostate 110%

C#Cc1nc(C2=C(C)C(=N\O)/C(=N/O)C2)cs1
active: 786-0 renal -90.9%
inactive: NCI-H226 lung 101% | NCI-H322M lung 99.2% | HOP-62 NSCLC 101% | NCI-H460 lung 97% | HOP-92 NSCLC 88.5% | NCI-H522 lung 91.8% | A549/ATCC NSCLC 95.3% | COLO 205 colon 118% | DU-145 prostate 92.2%

Oc1c(Cl)cc(Cl)c2ccc(CN3CCCCC3)nc12
inactive: NCI-H226 lung 48.6% | NCI-H322M lung 37.9% | HOP-62 NSCLC 48.1% | NCI-H460 lung 22.2% | HOP-92 NSCLC 48.6% | NCI-H522 lung 34% | A549/ATCC NSCLC 44.7% | 786-0 renal 36.1% | COLO 205 colon 79.9% | DU-145 prostate 44%

Cc1ccc(CNS(=O)(=O)/N=C2\NC(=O)NC2=C(Cl)Cl)cc1
inactive: NCI-H226 lung 79.1% | NCI-H322M lung 99.9% | HOP-62 NSCLC 46.2% | NCI-H460 lung 75.3% | NCI-H522 lung 36.8% | A549/ATCC NSCLC 99.2% | 786-0 renal 36.6% | COLO 205 colon 113% | DU-145 prostate 32.6%
active: HOP-92 NSCLC -1.1%

NS(=O)(=O)c1cccc(Nc2nc(SCC(=O)c3ccc(Br)cc3)nc3ccccc23)c1
active: NCI-H226 lung 4.97%
inactive: NCI-H322M lung 97.6% | HOP-62 NSCLC 59.5% | NCI-H460 lung 38.5% | HOP-92 NSCLC 38.2% | NCI-H522 lung 40.8% | A549/ATCC NSCLC 60.3% | 786-0 renal 14.2% | COLO 205 colon 75.8% | DU-145 prostate 69.4%

Clc1ccc(Cc2nnc3sc(-c4cccnc4)nn23)cc1
inactive: NCI-H226 lung 93% | NCI-H322M lung 87.8% | HOP-62 NSCLC 107% | NCI-H460 lung 103% | HOP-92 NSCLC 91.9% | NCI-H522 lung 89.5% | A549/ATCC NSCLC 98.2% | 786-0 renal 92.6% | DU-145 prostate 101%

O=C(CN1CCOCC1)NNc1ncnc2ccccc12
inactive: NCI-H226 lung 107% | NCI-H322M lung 102% | HOP-62 NSCLC 115% | NCI-H460 lung 108% | HOP-92 NSCLC 51.5% | A549/ATCC NSCLC 105% | 786-0 renal 58.9% | DU-145 prostate 102%
active: NCI-H522 lung -61%

N/C(=N\c1nc2c(Cl)cc(Cl)cc2s1)C(Cl)(Cl)Cl
active: NCI-H322M lung -55.6% | NCI-H460 lung -1.22% | A549/ATCC NSCLC -12.9% | COLO 205 colon -16% | DU-145 prostate -27.8%
inactive: NCI-H226 lung 73.5% | HOP-62 NSCLC 20.1% | HOP-92 NSCLC 46.4% | NCI-H522 lung 82.4% | 786-0 renal 85.4%

c1ccc2c(NCCCn3ccnc3)c3oc4ccccc4c3nc2c1
inactive: HOP-62 NSCLC 19.5% | A549/ATCC NSCLC 10.5%
active: NCI-H226 lung -1.35% | NCI-H322M lung -13.4% | NCI-H460 lung -19.3% | HOP-92 NSCLC -23.7% | NCI-H522 lung -23.1% | 786-0 renal 2.46% | DU-145 prostate -17.2%

OC1CCc2c(-c3ccc4ncnc(N5CCc6cc(F)c(Cl)cc65)c4c3)cncc21 (stereo not given)
inactive: NCI-H226 lung 56.7% | NCI-H322M lung 15% | HOP-62 NSCLC 63.7% | NCI-H460 lung 50.7% | HOP-92 NSCLC 23.1% | NCI-H522 lung 40.1% | A549/ATCC NSCLC 50.3% | 786-0 renal 43.7% | COLO 205 colon 82.3% | DU-145 prostate 35.8%

Cn1c(SCC(=O)Nc2ccc(-c3nc4ccc([N+](=O)[O-])cc4[nH]3)cc2)nc2ccccc2c1=O
inactive: NCI-H226 lung 37.9% | NCI-H322M lung 68.6% | HOP-62 NSCLC 94.9% | NCI-H460 lung 82.3% | HOP-92 NSCLC 59.5% | NCI-H522 lung 74.1% | A549/ATCC NSCLC 89.5% | 786-0 renal 81.5% | DU-145 prostate 90.6%

Cc1[nH]nc2ncc(C#Cc3cncc(C(=O)Nc4ccc(CN5CCN(C)CC5)c(C(F)(F)F)c4)c3)cc12
active: NCI-H226 lung 3.71% | HOP-92 NSCLC -23%
inactive: NCI-H322M lung 44.3% | HOP-62 NSCLC 28.9% | NCI-H460 lung 10.7% | NCI-H522 lung 47.8% | A549/ATCC NSCLC 23.9% | 786-0 renal 43.1% | DU-145 prostate 36.4%

CN(C)c1ccc(/C=c2\sc3nc4ccccc4n3c2=O)cc1
inactive: NCI-H226 lung 105% | NCI-H322M lung 90.8% | HOP-62 NSCLC 108% | NCI-H460 lung 105% | HOP-92 NSCLC 103% | NCI-H522 lung 102% | A549/ATCC NSCLC 117% | 786-0 renal 98.5% | COLO 205 colon 111% | DU-145 prostate 110%

Cc1ccc2ccc3ccc(C)nc3c2n1.Cc1ccc2ccc3ccc(C)nc3c2n1.Oc1c(Cl)cc(Cl)c2ccc(CN3CCCCC3)nc12.[Ru]
active: NCI-H226 lung -69% | NCI-H322M lung -83.4% | HOP-62 NSCLC -57.2% | NCI-H460 lung -15.2% | HOP-92 NSCLC -86.5% | NCI-H522 lung -68.8% | A549/ATCC NSCLC -42.7% | 786-0 renal -87.7% | DU-145 prostate -93.3%

N#Cc1ccc(/C=N/NC(=O)c2[nH]c3ccc(Br)cc3c2-c2ccccc2)s1
active: NCI-H460 lung 3.12% | NCI-H522 lung -22.7%
inactive: NCI-H226 lung 46.9% | NCI-H322M lung 45.9% | HOP-62 NSCLC 26.9% | HOP-92 NSCLC 33.9% | A549/ATCC NSCLC 22.4% | 786-0 renal 10.2% | DU-145 prostate 19.3%

Nc1ncc(-c2ccc3ncnc(N4CCc5cc(F)c(Cl)cc54)c3c2)cc1CO
active: NCI-H322M lung -2.33% | HOP-62 NSCLC 9.91% | NCI-H460 lung 6.98% | HOP-92 NSCLC -13.2% | NCI-H522 lung -18% | A549/ATCC NSCLC 3.94% | 786-0 renal 4.92%
inactive: NCI-H226 lung 18.9% | DU-145 prostate 11.3%

COc1ccc(NC2=CC(=O)C(C)=C(C)C2=O)cc1
inactive: NCI-H226 lung 97.2% | NCI-H322M lung 103% | HOP-62 NSCLC 99.7% | NCI-H460 lung 99.6% | HOP-92 NSCLC 172% | NCI-H522 lung 82.5% | A549/ATCC NSCLC 97.3% | 786-0 renal 90.5% | DU-145 prostate 105%

NC(=O)c1cc(-c2ccc3ncnc(N4CCc5cc(F)c(Cl)cc54)c3c2)cnc1N
active: NCI-H226 lung 9.39% | NCI-H322M lung -3.06%
inactive: HOP-62 NSCLC 27.9% | NCI-H460 lung 20% | HOP-92 NSCLC 15.8% | NCI-H522 lung 19.1% | A549/ATCC NSCLC 16.9% | 786-0 renal 12.8% | DU-145 prostate 14.3%

Cn1cc(-c2cc(N)n3nc(-c4cn(C)c5ccc(Br)cc45)cc3n2)c2cc(Br)ccc21
inactive: NCI-H226 lung 109% | NCI-H322M lung 86.2% | HOP-62 NSCLC 94.8% | NCI-H460 lung 69% | HOP-92 NSCLC 76.9% | NCI-H522 lung 102% | A549/ATCC NSCLC 91% | 786-0 renal 94% | DU-145 prostate 60.5%

Clc1ccc2c(NCCCN3CCOCC3)c3oc4ccc(Cl)cc4c3nc2c1
inactive: NCI-H226 lung 38.4% | NCI-H322M lung 48.5% | HOP-62 NSCLC 67.2% | NCI-H460 lung 13% | HOP-92 NSCLC 43.6% | NCI-H522 lung 44.9% | A549/ATCC NSCLC 53.9% | DU-145 prostate 57.2%
active: 786-0 renal -22.4%

Nc1nc(N)c2c(n1)NC(c1ccc(F)cc1)CC(c1ccc(Nc3nc(NCCO)nc(Nc4ccc(Cl)cc4)n3)cc1)=N2 (stereo not given)
inactive: NCI-H226 lung 22.2% | NCI-H322M lung 29.1% | HOP-62 NSCLC 68.1% | A549/ATCC NSCLC 57% | COLO 205 colon 28.4% | DU-145 prostate 12.2%
active: NCI-H460 lung -54.5% | HOP-92 NSCLC -65.5% | NCI-H522 lung -18.4% | 786-0 renal -71.1%

c1ccc(CNc2ncnc3ccc(-c4cnc5[nH]ncc5c4)cc23)cc1
inactive: NCI-H226 lung 55.7% | NCI-H322M lung 59.3% | HOP-62 NSCLC 60.7% | NCI-H460 lung 65.7% | HOP-92 NSCLC 57.9% | NCI-H522 lung 60.9% | A549/ATCC NSCLC 37.5% | 786-0 renal 61.8% | COLO 205 colon 94% | DU-145 prostate 49.6%

COc1ccc(/C=N/NC(=O)c2[nH]c3ccc(Br)cc3c2-c2ccccc2)o1
active: NCI-H460 lung 0.221% | NCI-H522 lung -54.6%
inactive: NCI-H226 lung 49.7% | NCI-H322M lung 44.2% | HOP-62 NSCLC 47.6% | HOP-92 NSCLC 33.2% | A549/ATCC NSCLC 30.4% | 786-0 renal 13.3% | DU-145 prostate 20%

O=c1[nH]c2ccccc2cc1CSc1ccccc1Nc1nccc(-c2ccc(C(F)(F)F)cc2)n1
inactive: NCI-H226 lung 56.8% | NCI-H322M lung 90.5% | HOP-62 NSCLC 78.5% | NCI-H460 lung 40.8% | HOP-92 NSCLC 20.5% | NCI-H522 lung 80% | A549/ATCC NSCLC 57.6% | 786-0 renal 45.4% | DU-145 prostate 73.4%

Cc1nc(-c2cc3ccccc3oc2=O)ccc1C(=O)/C=C/c1ccccn1
inactive: NCI-H226 lung 88.7% | NCI-H322M lung 86.3% | HOP-62 NSCLC 103% | NCI-H460 lung 41.1% | HOP-92 NSCLC 80.3% | NCI-H522 lung 58.6% | A549/ATCC NSCLC 66.5% | DU-145 prostate 47.3%
active: 786-0 renal 6.4%
